Reference: PubChem BioAssay AID651958 (The Scripps Research Institute Molecular Screening Center, 2012)
Hit rate of the full screen: of about 370,000 compounds, about 2,000 (0.54%) were called active. This is one part of a sample in which actives are shown more often than they occur. Rule as the data show it: active = inhibition above about 30%; inactive = the rest.

System: Crimean-Congo hemorrhagic fever virus L polyprotein viral ovarian tumor (vOTU) protease domain
Assay: CCHFV vOTU protease inhibitors, primary screen, biochemical, Pep-AMC substrate, fluorescence (AID 651958); also: 0% = vehicle wells with enzyme and 100% = no enzyme wells
Settings: at 11.5 µM, active compounds read high

Compound	inhibition
CCc1cc(C(=O)N(CC)CC(=O)Nc2c(F)cccc2F)sc1C	19.1% (inactive)
O=C(COc1ccc(Cl)cc1)N1CCN(c2cccc(C(F)(F)F)c2)CC1	32.4% (active)
CCc1ccc2c(c1)NC(=O)C2(C)Cc1ccc(OC(F)(F)F)cc1 (stereo not drawn)	31.4% (active)
COC(=O)c1cc(C(=O)OCC(=O)Nc2cc(C)on2)cc([N+](=O)[O-])c1	4.92% (inactive)
CCN(CC(=O)Nc1ccccc1C(F)(F)F)C(=O)CSCc1c(C)noc1C	-9.14% (inactive)
COc1ccc(/C=C2\N=C3CCCN3C2=O)cc1	5.48% (inactive)
CC(C)c1ccc(Nc2ncccc2C#N)cc1	7.01% (inactive)
Cc1ccc(C)c(NS(=O)(=O)c2ccc(OCC(=O)NCc3cccnc3)cc2)c1	7.43% (inactive)
Clc1ccc(CSc2nnc([C@@H]3CCCN3)o2)cc1	2.88% (inactive)
CC1CCCN(CC(O)COc2ccc3c(c2)OCO3)C1 (stereo not drawn)	9.88% (inactive)
CC(C)[C@H](NC(=O)N1c2ccccc2NC(=O)[C@@H]1C(C)C)C(=O)N[C@H](C(=O)O)c1ccccc1	-2.64% (inactive)
Oc1ccc(N=Cc2c(O)ccc3ccccc23)cc1	63.1% (active)
Cc1ccc(NS(=O)(=O)c2ccc3c(c2)n(C)c(=O)c(=O)n3C)c(C)c1	9.52% (inactive)
Cc1ccc(S(=O)(=O)N2[C@@H](c3ccc(Br)cc3)C(C(=O)O)=C[C@H]2CC2CCCC2)cc1	34.2% (active)
COc1cc(NC(=O)COC(=O)c2ccc([N+](=O)[O-])s2)cc(OC)c1OC	113% (active)
COC(=O)[C@]1(Cc2ccccc2)N[C@H](CN(C)S(=O)(=O)c2ccc(OC(F)(F)F)cc2)[C@@H]2C(=O)N(Cc3ccccc3)C(=O)[C@@H]21	3.43% (inactive)
CCN(CC)CCn1c(=S)[nH]c2ncccc2c1=O	3.47% (inactive)
COC(=O)[C@]12C[C@H](CC(=O)NCc3ccccc3)C(=O)N(CCC3=CCCCC3)C1=C[C@H](C(C)(C)C)O[C@@H]2C	24.8% (inactive)
CCC1=NN(C(=O)Cc2ccc([N+](=O)[O-])cc2)C(O)(c2ccc(Br)cc2)C1 (stereo not drawn)	-9.95% (inactive)
Cc1cc(C)c(S(=O)(=O)NN=C2c3ccccc3[C@H]3Cc4csc[n+]4[C@@H]23)c(C)c1	82.8% (active)
Cc1cc2nc(SCCN3CCOCC3)[nH]c2cc1C	3.87% (inactive)
O=C(CSc1nnc2c(n1)[nH]c1ccccc12)NC1CCCCC1	-13% (inactive)
Cc1ccc(CSc2nc3[nH]ncc3c(=O)[nH]2)cc1	-0.35% (inactive)
